TDP1 cell noCPT: qHTS for Inhibitors of human tyrosyl-DNA phosphodiesterase 1 (TDP1): qHTS in cells in absence of CPT; DT40 Tdp1-/- hTDP1 cells, no CPT, ATP luminescence, 48 h; Potency, µM (titrated, usually from 46.2 µM), usual class: inhibitors; 15% of 420,000 active; note: nearly all actives have a fitted effect of over 55% in size
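Luminescent ATP content (CellTiter-Glo) served as the growth readout. Knockout chicken DT40 cells expressing human TDP1 were exposed to compounds without camptothecin for a minimum 48 hr at 37 °C.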
HT1080 IDH1KD tx: qHTS for induction of synthetic lethality in tumor cells producing 2HG: qHTS for the HT-1080-IDH1KD cell line | 2% of 360,000 active | HT-1080 IDH1 knockdown viability, ATP luminescence, 48 h | Potency, µM (titrated, usually from 46.1 µM), actives largely listed as cytotoxic
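HT-1080-IDH1KD cells (IDH1 knocked down), 750/well in RPMI with 5% FBS, treated with compound 48 h at 37 degrees C. Viability by CellTiter-Glo luminescence, normalised to DMSO and no-cell wells; concentration-response curves classed.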
DT40 TDP1 CPT: qHTS for Inhibitors of human tyrosyl-DNA phosphodiesterase 1 (TDP1): qHTS in cells in presence of CPT; chicken DT40 Tdp1-/-;hTDP1 cells + 20 nM CPT, ATP luminescence, 48 h; Potency, µM (series often up to 46.2 µM), usual class: inhibitors; 12% of 420,000 active; AID 686979, 2013; note: nearly all actives have a fitted effect of over 55% in size
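Chicken DT40 Tdp1-/- cells complemented with human TDP1, 400 cells/well, exposed to compounds plus 20 nM camptothecin for at least 48 h at 37 C; viability read as ATP content by CellTiter-Glo luminescence.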
KB-V1 cytotox: qHTS assay for MDR1-selective chemotherapeutics: Primary screen using the drug-selected MDR subline cells KB-V1; KB-V1 MDR cells viability, CellTiter-Glo, 72 h; Potency, µM (series often up to 46.1 µM), actives largely listed as cytotoxic; 3.4% of 400,000 active; note: nearly all actives have a fitted effect of over 60% in size
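KB-V1 cells (P-gp-expressing MDR subline of KB-3-1) in phenol-red-free DMEM with 10% FBS were exposed to library compounds over a concentration series for 72 h at 37 degrees C. Viability read by CellTiter-Glo luminescence; concentration-effect curves fitted after normalization.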
HT1080-NT tox: qHTS for induction of synthetic lethality in tumor cells producing 2HG: qHTS for the HT-1080-NT fibrosarcoma cell line. HT-1080-NT fibrosarcoma viability, CellTiter-Glo ATP luminescence, 48 h. Potency, µM (series often up to 46.1 µM), usual class: cytotoxic. 1.6% of 360,000 active. AID 686970, 2013;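 note: NT is the 2HG producing partner of a matched IDH1 knockdown line; nearly all actives have a fitted effect of over 55% in size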
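Luminescent CellTiter-Glo readout after 48 hours of compound exposure at 37 degrees C defined viability of HT-1080-NT cells. Activity was normalized to DMSO wells and cell-free media wells; concentration-response curves were fitted and assigned curve classes.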
KB-3-1 cytotox: qHTS assay for MDR1-selective chemotherapeutics: Primary screen using the parental adenocarcinoma cell KB-3-1; 1.4% of 400,000 active; KB-3-1 viability, CellTiter-Glo ATP luminescence, 72 h; Potency, µM (top dose mostly 46.1 µM), usual class: cytotoxic; AID 1347075, 2019; note: nearly all actives have a fitted effect of over 60% in size
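Screening of KB-3-1 cells (DMEM, 10% FBS, phenol-red free) ran from lowest to highest compound concentration; after 72 h at 37 °C viability was read luminescently and curves fitted.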
A number is an active result; i = inactive; ? = inconclusive; nt = no result shown. Sampled rows, rich in hits. Any-hit rate of the full collection: about 19%. Calls come from the whole dose curve; as a rule, active = well fitted curve in the direction sought with a large enough effect; inconclusive = small, poorly fitted or top-dose-only effect, or another doubt; inactive = no such curve, though single readings can be large; an effect the other way counts as inactive or inconclusive.

SMILES	TDP1 cell noCPT	HT1080 IDH1KD tx	DT40 TDP1 CPT	KB-V1 cytotox	HT1080-NT tox	KB-3-1 cytotox
CCC(c1nnnn1-c1ccc2c(c1)OCCO2)N1CCN(c2ccccc2)CC1 (stereo unspecified)	?	i	?	i	i	?
CC1(C)C2CCC1(CS(=O)(=O)Nc1ccc(S(=O)(=O)NC3CCCCC3)cc1)C(=O)C2 (stereo unspecified)	?	i	?	16.4µM	i	i
O=C(Nc1ccccc1)N1CCC(=S)Nc2ccccc21	i	i	i	i	i	i
COc1ccc(C(=O)Nc2cc3c(cc2Cl)OCCCO3)cc1	?	i	i	i	i	i
Cc1ccc(C(=O)Nc2nc(=O)n(C(=O)C3CC3)s2)cc1	16µM	i	21µM	?	i	i
Cc1ccc2c(CC(=O)Nc3ccc4nc(N5CCOCC5)sc4c3)coc2c1	?	i	i	i	i	i
Cc1ccccc1OCC(=O)NNC(=O)C1CCN(c2ncnc3sc(C)c(C)c23)CC1	26µM	i	23µM	?	i	?
O=C(Nc1ccc(F)cc1F)c1cc(-c2ccc(Cl)cc2)on1	?	nt	i	i	nt	i
Cc1cc(C)cc(-n2nnc(-c3nsc(NC(=O)c4ccccc4Cl)n3)c2C)c1	?	nt	i	i	nt	i
Clc1ccc(OCc2nnc3n2N=C(c2ccc4c(c2)OCCO4)CS3)c(Cl)c1	12µM	8.9µM	9.2µM	?	10µM	?
CCOC(=O)C1=C(C)N(C)C(=O)NC1c1cccc2ccccc12 (stereo unspecified)	25.9µM	i	?	i	?	i
CC(C)N(Cc1ccccc1)S(=O)(=O)c1ccc(F)cc1	9.2µM	i	?	i	i	i
CN1CCCCC1(C)C(=O)NCc1cc(Cl)ccc1F (stereo unspecified)	i	i	i	i	i	i
Cc1ccc(S(=O)(=O)N2[C@@H](c3cccc(Cl)c3)C(C(=O)OC(C)(C)C)=CC[C@H]2c2cccc(Cl)c2)cc1	12µM	i	9.2µM	i	i	i
O=C1c2ccccc2C(Nc2cccnc2)N1Cc1ccccc1Cl (stereo unspecified)	21µM	i	?	i	i	i
CC1=C(C(=O)OC2CCCCCC2)C(c2ccc(Cl)cc2Cl)CC(=O)N1 (stereo unspecified)	16µM	nt	15µM	i	nt	i
COc1ccc(CN2CCN(Cc3csc(C(C)=O)c3)CC2CCO)c(C)c1C (stereo unspecified)	10µM	?	i	i	?	i
CN(CC(=O)Nc1ccc(Cl)c(C(F)(F)F)c1)CC(=O)NC1CCCCC1	?	i	16.4µM	i	i	i
NC(=O)c1cc(C(=O)c2ccccc2Cl)c[nH]1	i	i	i	i	i	i
Cc1onc(-c2ccccc2)c1C(=O)NCC(O)c1ccccc1 (stereo unspecified)	i	i	i	i	i	i
CC(=O)N(C)C[C@@H]1Oc2ncc(C#Cc3ccc(F)cc3)cc2C(=O)N([C@@H](C)CO)C[C@H]1C	i	i	i	i	i	i
COc1ccc(C)cc1NC(=O)Cn1nc(N2CCN(c3ccccc3OC)CC2)ccc1=O	?	nt	?	i	nt	i
COc1ccc(CN2CCN(C(=O)c3cccc(OC)c3OC)CC2)cc1OC	i	i	i	i	i	i
c1ccc(CSc2nnc(-c3ccco3)n2Cc2ccco2)cc1	23µM	i	?	21µM	i	?
Cc1ccc(NC(=O)C2(NC(=O)c3ccccn3)CCCCC2)cc1Br	?	i	21µM	i	i	i
SMILES	TDP1 cell noCPT	HT1080 IDH1KD tx	DT40 TDP1 CPT	KB-V1 cytotox	HT1080-NT tox	KB-3-1 cytotox
CCN(C(=O)C(C)Sc1ccc(S(=O)(=O)N2CCOCC2)cn1)c1ccccc1 (stereo unspecified)	18µM	i	?	i	i	i
COc1ccc2c(-c3ccc(S(N)(=O)=O)cc3)c(-c3ccc(S(C)(=O)=O)cc3)sc2c1	?	?	23µM	i	23µM	i
O=C(N/N=C/c1cccc([N+](=O)[O-])c1)c1cccc(Br)c1	i	i	?	i	i	i
O=C(Nc1nc(-c2ccco2)c(-c2ccco2)s1)C1CC(=O)N(c2ccc3c(c2)OCCO3)C1 (stereo unspecified)	?	?	16.4µM	i	i	i
CCOC(=O)c1cc(-c2ccc(C)cc2)n(CCC(=O)NCCCOC)c1C	i	i	i	i	i	i
CCC(CC)c1nc(C#N)c(NCc2ccccc2)o1	21µM	?	23µM	?	?	15µM
CSc1nnc(NC(=O)c2cc(=O)c3cc(C)c(C)cc3o2)s1	i	nt	i	?	nt	i
CCCc1ccccc1OCCNS(=O)(=O)c1cc2c(cc1C)OCC(=O)N2	11.6µM	?	14.6µM	?	?	?
CC(NC(=O)CCNC(=O)c1ccc(Br)cc1)c1ccc(-n2ccnc2)cc1 (stereo unspecified)	?	i	?	?	i	i
CC1=C(C(=O)N(C(C)C)C(C)C)CC(CC(=O)NCCCCc2ccccc2)C(=O)N1CCCN1CCCC1=O (stereo unspecified)	i	i	i	i	i	i
Cc1nc(C(F)(F)F)ccc1C(=O)N1CCCC(C(=O)O)CC1 (stereo unspecified)	i	i	i	i	i	i

Bioassay records (PubChem)
